TDP1 inh: blocks human tyrosyl-DNA phosphodiesterase 1. Q9NUW8. Potency, µM (series often up to 130 µM), usual class: inhibitors. recombinant TDP1, AlphaScreen DNA substrate cleavage. AID 485290. 350,000 tested, 0.28% active; also: nearly all actives have a fitted effect of over 40% in size
Target sequence (Q9NUW8 whole entry, looked up): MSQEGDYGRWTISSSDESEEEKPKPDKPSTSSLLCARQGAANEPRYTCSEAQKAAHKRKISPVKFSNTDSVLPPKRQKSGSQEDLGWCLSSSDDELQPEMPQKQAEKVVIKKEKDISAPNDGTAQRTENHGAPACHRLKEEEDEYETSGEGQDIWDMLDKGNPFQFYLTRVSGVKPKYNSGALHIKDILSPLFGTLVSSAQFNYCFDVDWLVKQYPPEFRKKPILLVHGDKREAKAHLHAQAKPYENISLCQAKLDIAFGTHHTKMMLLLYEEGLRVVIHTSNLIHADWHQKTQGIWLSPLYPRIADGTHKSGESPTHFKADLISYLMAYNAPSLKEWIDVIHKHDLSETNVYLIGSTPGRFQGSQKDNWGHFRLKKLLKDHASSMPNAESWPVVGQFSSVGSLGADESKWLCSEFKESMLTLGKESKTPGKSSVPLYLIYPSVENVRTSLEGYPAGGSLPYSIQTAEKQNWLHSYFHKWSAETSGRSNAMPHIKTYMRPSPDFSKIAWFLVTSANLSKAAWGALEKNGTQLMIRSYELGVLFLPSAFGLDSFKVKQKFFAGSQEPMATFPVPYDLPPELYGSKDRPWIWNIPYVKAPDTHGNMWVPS
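AlphaScreen read-out: signal falls as enzyme removes the 3' tyrosine-FITC from a 5'-biotinylated DNA oligo (15 nM, 5 min, RT). Enzyme was E. coli-made recombinant Tdp1 at 1 nM, exposed to compound for 15 min beforehand; beads 10 ug/ml, 10 min.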
L3MBTL1 inh: L3MBTL1 (human) inhibition. AlphaScreen L3MBTL1–H3K9me1 peptide binding. 230,000 tested, 0.66% active. AID 485360. Potency, µM (titrated, usually from 57.1 µM), usual class: inhibitors; also: nearly all actives have a fitted effect of over 60% in size
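AlphaScreen proximity signal between nickel-chelate acceptor and streptavidin donor beads (final 10 ug/mL) reports binding of 50 nM L3MBTL1 to 75 nM biotin-H3 K9me1 peptide; complex incubated with compounds 30 min at room temperature; cefsulodin titration as control.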
BLM inh: inhibitors of human Bloom syndrome helicase BLM; P54132; recombinant BLM DNA unwinding, fluorescence dequenching; Potency, µM (top dose mostly 56.1 µM), most hits filed as inhibitors; 350,000 tested, 0.2% active; AID 2528; also: nearly all actives have a fitted effect of over 35% in size
RECQ1 helicase: RECQ1 (human) helicase inhibition; RECQ1 DNA unwinding, red fluorescence kinetic read; Potency, µM (top dose mostly 57.3 µM), hits mostly inhibitors; P46063; 240,000 tested, 0.54% active; AID 2549; also: nearly all actives have a fitted effect of over 30% in size
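50 nM RECQ1T1 preincubated 15 min with compound in Tris pH 8.0 buffer with MgCl2, DTT, Tween-20 and 2.5 ug/ml poly(dI-dC); started with 200 nM TAMRA/BHQ-2 forked duplex and 2 mM ATP. Unwinding read as fluorescence (525/598 nm), two reads 2 h apart.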
APE1 inh: blocks human APE1 abasic DNA cleavage. recombinant APE1, TAMRA/BHQ-2 abasic DNA cleavage fluorescence. Potency, µM (highest dose often 65.8 µM), actives largely listed as inhibitors. 350,000 tested, 0.35% active; also: nearly all actives have a fitted effect of over 55% in size
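APE1 at 0.75 nM final was preincubated with compound 15 min at room temperature, then 50 nM double-stranded THF abasic-site substrate (5'-TAMRA/3'-BHQ-2) was added. Fluorescence (ex 525/em 598 nm) was read kinetically; third-minus-first read gave activity.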
KDM4E inh: JMJD2E (human) inhibition. Potency, µM (series often up to 57.1 µM), usual class: inhibitors. B2RXH2. JMJD2E catalytic domain, FDH-coupled NADH fluorescence (FDH is formaldehyde dehydrogenase). 230,000 tested, 1.6% active. AID 2147; active = well fitted inhibition curve with a large enough effect, not every such curve was filed as active; inconclusive = small, poorly fitted or top-dose-only effect, or another doubt; inactive = no such curve, though single readings can be large or run the other way; also: nearly all actives have a fitted effect of over 50% in size
Hits are given with their value; 0 = inactive; ? = inconclusive; - = not tested or not shown; ! = not active in a repeat; [ ] = another dose, or the depositor's remark. This excerpt belongs to a sample that is enriched for hits. Unless noted, calls follow the shape of the dose curve; as a rule, active = well fitted curve in the direction sought with a large enough effect; inconclusive = small, poorly fitted or top-dose-only effect, or another doubt; inactive = no such curve, though single readings can be large; an effect the other way counts as inactive or inconclusive.

SMILES	TDP1 inh	L3MBTL1 inh	BLM inh	RECQ1 helicase	APE1 inh	KDM4E inh
COc1ccc(OC)c(C2=C/C(=C/c3ccccn3)C(=O)O2)c1	?	-	0	?	0	25µM
O=C1N=C(N2CCCCC2)S/C1=C/C1=Cc2ccccc2OC1	0	0	0	0	0	0
CC1=CC2=NC(=O)/C(=C\c3cc(C)n(-c4cccc(Cl)c4)c3C)C(=N)N2O1	0	0	0	0	0	28µM
COc1cc(/C=N/NC(=O)COc2c(C)cc([N+](=O)[O-])cc2C)ccc1OC(=O)c1ccccc1	0	0	0	28µM	0	0
COc1cc(/C=N/NC(N)=O)ccc1OCC(=O)Nc1ccc(C)c(C)c1	0	0	10µM	0	0	0
CC(C)(C)c1ccc2c(c1)OC(C(=O)N/N=C\c1ccc(-c3cccc(C(=O)O)c3)o1)CO2 (centres undefined)	-	15.8µM	0	0	?	?
Cn1cc(/C=C2\SC(=S)N(NC(=O)c3ccccc3)C2=O)c2ccccc21	0	0	0	32µM	0	0
O=C1CCc2cc(S(=O)(=O)Nc3ccc4c(c3)CCC4)ccc2N1	0	-	-	-	-	-
O=C(NCCc1csc(-c2cccnc2)n1)c1cccc(C(F)(F)F)c1	0	-	0	-	-	-
Cc1nnc(N/N=C/c2ccco2)n1N	0	-	0	0	0	28µM
Cc1ccc(NS(=O)(=O)c2cc3c(cc2C)OCC(=O)N3)cc1C	0	-	-	-	-	-
COc1ccc2nc(-c3ccccc3)cc(C(=O)OCC(=O)N3CCCCC3)c2c1	45µM	0	-	-	0	-
N#Cc1ccc(S(=O)(=O)N2CCN(S(=O)(=O)c3ccc4c(c3)OCCO4)CC2)cc1	0	-	-	-	-	-
Cc1cc2nc3c(=O)n(CCc4ccccc4)c(=O)[nH]c3nc2cc1N	0	-	0	0	0	31.6µM
Oc1c(C(Nc2ccccn2)c2ccccn2)ccc2cccnc12 (centres undefined)	0	28µM	0	0	0	?
O=[N+]([O-])c1cccc(-c2nnc3ccc4ccccc4n23)c1	-	0	0	?	13µM	0
COc1cc(C(Nc2ccccn2)c2ccc3ccc(C)nc3c2O)cc(OC)c1O (centres undefined)	0	0	0	0	0	22µM
Cc1n[nH]c(C)c1CCc1nc2c3ccccc3nc(SCC(=O)Nc3ccc(F)cc3)n2n1	0	-	0	-	-	-
Cc1ccc(S(=O)(=O)CC(=O)c2ccccc2)cc1	0	0	0	?	0	0
CNC(=S)N/N=C/c1ccc(-c2cccc(C(=O)O)c2)o1	0	-	0	0	0	?
CCC(C)/C=C/C1=CC2=C(Cl)C(=O)C3(C)OC(=O)C(C(=O)C(C)C(C)O)C3C2=CO1 (centres undefined)	?	0	0	0	10µM	?
CCCCNC(=O)NS(=O)(=O)c1ccc(C(=O)O)cc1	0	-	0	0	0	-
CC1(c2ccc(OCC#N)cc2)C=C(c2ccc(OCC#N)cc2)n2nc(C(F)(F)F)nc2N1 (centres undefined)	0	0	0	0	0	0
O=C(Nc1ccc(N2CCN(c3ccc(O)cc3)CC2)cc1)Oc1ccccc1	0	-	0	0	0	?
O=C(c1ccc([N+](=O)[O-])cc1)N1CCN(C(=O)c2ccco2)CC1	0	0	0	0	0	0
SMILES	TDP1 inh	L3MBTL1 inh	BLM inh	RECQ1 helicase	APE1 inh	KDM4E inh
CCCCC(C=O)CC (centres undefined)	0	-	-	0	0	-
Cc1ccc2[nH]c(=O)c(CN(Cc3ccccc3)Cc3nnnn3Cc3ccco3)cc2c1	0	-	-	-	-	-
COc1ccc(CCn2c(N)c(C(=O)NCc3ccco3)c3nc4ccccc4nc32)cc1	0	0	0	0	0	?
Cc1ccc2[nH]c(=S)cc(C)c2c1	0	0	0	0	0	7.08µM
CCOc1cc(N2CCOCC2)c(OCC)cc1NC(C)C(=O)N1CCC(C)CC1 (centres undefined)	0	0	0	0	0	11µM
COc1ccc(-n2c(=O)c(-c3ccc(F)cc3)nc3cnc(N4CCOCC4)nc32)cc1	-	-	0	0	0	-
CC(C)(C)n1ncc2c(=O)n(Cc3ccc(SC(=O)O)cc3Cl)cnc21	-	-	-	-	0	-
CN(C)c1ccc(/C=C/c2ccc3ccccc3n2)cc1	0	0	0	0	0	22µM
CC1(C)O[C@@H]2C[C@H]3[C@@H]4CCC5=CC(=O)C=C[C@]5(C)[C@H]4C(O)C[C@]3(C)[C@]2(C(=O)CO)O1 (some centres undefined)	-	-	0	-	-	-
CCc1nnc(SCc2cc(C)ccc2C)c2cc3sc(C)cc3n12	0	-	0	-	-	-
CN1/C(=C\C(=O)COC(=O)c2ccc(O)cc2)C(C)(C)c2ccccc21	0	0	0	0	0	?
Cn1cccc1/C=N/NC(=O)C(O)c1ccccc1 (centres undefined)	-	-	0	0	0	25µM
CCN(CC)c1ccc(/C=N/Nc2nc3ccccc3[nH]2)c(O)c1	0	-	0	0	0	16µM
CC(C(=O)Nc1ccc(C(=O)O)c(O)c1)N1C(=O)/C(=C\c2ccco2)SC1=S (centres undefined)	-	-	0	-	21µM	-
CC(=O)C1=C(c2ccccc2)NC(=S)NC1c1ccc(O)c(O)c1 (centres undefined)	0	?	0	?	13µM	22µM
Cc1nc2ccc(NC(=O)N3CCCCC3)cc2s1	0	0[11.4 µM]	0	0	0	0
Cc1nnc(NC(=O)C2CCN(S(=O)(=O)c3cc([N+](=O)[O-])ccc3Cl)CC2)o1	0	25µM	-	-	0	-
CCCN1C(=O)S/C(=C/c2ccc(N3CCOCC3)o2)C1=O	0	0	0	0	0	8.9µM
CC(C)(C)n1ncc2c(=O)n(Cc3ccccc3F)cnc21	-	-	-	-	0	-
O=[N+]([O-])c1ccc(CNc2ccc(F)cc2)s1	0	0	0	-	0	-
Cc1cc(-c2ccc(N=Nc3cc(S(=O)(=O)O)c4ccccc4c3N)c(C)c2)ccc1N=Nc1cc(S(=O)(=O)O)c2ccccc2c1N	0	-	-	13µM	25µM	-
Cc1ccc(COC(=O)Cc2coc3cc(O)ccc23)cc1	0	-	0	-	0	-
O=C1C(Nc2ccc(O)cc2)=C/C(=N/S(=O)(=O)c2cccs2)c2ccccc21	0	13µM	?	0	?	0
Cc1nnc(CN(C)c2ncnc3ccc(-c4ccc5c(c4)OCO5)cc23)o1	0	-	-	-	-	-
C=CCNC(=O)c1ccc([N+](=O)[O-])c(Cl)c1	0	0	0	0	0	0
O=C(CSc1ncn[nH]1)CSc1ncn[nH]1	0	-	0	0	0	3.5µM

Screening data (PubChem)
